An excerpt weighted towards active compounds, which were near 19% of everything screened.
IL1B secr inh = inflammasome signaling inhibition, IL-1 beta readout | THP-1 LPS/ATP IL-1B secretion, AlphaLISA, 16 h; hits give low values | AID 743279 | 4.7% of 360,000 active | activity change, % at 57.5 µM; in the data active = activity change below about -50%; inconclusive = mostly about -30% to -49%; note: % is set by controls: 0 for no effect and ±100 for the full control effect
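Secreted IL-1B measured by AlphaLISA bead assay after 16 h compound exposure of THP-1 cells; compounds (final up to 57.5 uM) added 1 h before LPS (250 ng/mL) and ATP (1.25 mM) stimulation; lower signal means less secretion.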
SW480 rerep = DNA re-replication induction in SW480 cells. AID 624297. 1.8% of 340,000 active. SW480 DNA re-replication, Hoechst DNA content imaging, 48 h. Potency, µM (titrated, usually from 46.1 µM), inactives show at the highest dose re-replication activation, most hits filed as activators; note: potency is the fitted concentration of half-maximal effect; % of control where 0% means no effect; nearly all actives have a fitted effect of over 55% in size
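250 cells/well; 23 nL cpd via pin tool; 48 hr, 37 C, 5% CO2; Hoechst 40 min; imager read of total nuclear intensity, ex 405/em 500-530 nm.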
DT40 TDP1 no CPT = qHTS for Inhibitors of human tyrosyl-DNA phosphodiesterase 1 (TDP1): qHTS in cells in absence of CPT | 15% of 420,000 active | DT40 Tdp1-/- hTDP1 cells, no CPT, ATP luminescence, 48 h | Potency, µM (series often up to 46.2 µM), for the others: top-dose activity change, negative = growth inhibition, actives largely listed as inhibitors; note: potency is the fitted concentration of half-maximal effect; % is set by controls: 0 for no effect and ±100 for the full control effect; nearly all actives have a fitted effect of over 55% in size
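DT40 Tdp1-/-;hTDP1 cells, no CPT (DMSO vehicle only), 400 cells/well; compounds pin-transferred; ≥48 hr, 37 °C; CellTiter-Glo 30 min RT dark, luminescence read.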
Chronic BCR inh = blocks chronic active B-cell receptor signaling. ABC-DLBCL IkBa-CBG/CBR reporter, luminescence ratio, 4 h. Potency, µM (top dose mostly 46.1 µM), for inactives: top-dose activity change, negative = inhibition, usual class: inhibitors. 0.05% of 340,000 active; active = well fitted inhibition curve with a large enough effect in the signal ratio, with a control signal flat, not every such curve was filed as active; inconclusive = small, poorly fitted or top-dose-only effect, or effect the other way, or a change in a side signal; the % refers to the signal ratio;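 note: potency is the fitted concentration of half-maximal effect; plate controls were basal doxycycline-induced cells for no effect and cells given 10 µM MG132 for full effect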
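Cell line TMD8 (human ABC DLBCL), stably expressing tet-inducible CBG68-IkBa fusion and CBR; IMDM/0.5% FBS; cpd up to 46 uM; dox induction, 4 h, 37C/5% CO2; dual luminescence; green/red ratio; MG132 control.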
MCF10A rereplic = DNA re-replication induction in MCF 10a cells. MCF 10A DNA re-replication, Hoechst nuclear intensity, 48 h. AID 624296. Potency, µM (titrated, usually from 46.1 µM), for inactives: top-dose activity, positive = re-replication, actives largely listed as activators. 2.9% of 350,000 active; note: potency is the fitted concentration of half-maximal effect; % of control where 0% means no effect; nearly all actives have a fitted effect of over 50% in size
DT40 TDP1 CPT = DT40-hTDP1 cell growth loss with CPT. 12% of 420,000 active. Potency, µM (doses to about 46.2 µM), for the others: at the top dose activity change, negative = growth inhibition, usual class: inhibitors. chicken DT40 Tdp1-/-;hTDP1 cells + 20 nM CPT, ATP luminescence, 48 h; note: potency is the fitted concentration of half-maximal effect; % is set by controls: 0 for no effect and ±100 for the full control effect; nearly all actives have a fitted effect of over 55% in size
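Chicken DT40 Tdp1-/- cells stably complemented with human TDP1 were seeded at 400 cells/well in medium containing 20 nM camptothecin, exposed to pin-transferred compounds, and grown at 37 °C for at least 48 hr. Viability was read as ATP luminescence.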
Active calls of the source: *; i = inactive; u = inconclusive; x = no result given; [ ] = remark or other dose. Unless noted, calls come from the whole dose curve; as a rule, active = well fitted curve in the direction sought with a large enough effect; inconclusive = small, poorly fitted or top-dose-only effect, or another doubt; inactive = no such curve, though single readings can be large; an effect the other way counts as inactive or inconclusive.

SMILES	IL1B secr inh	SW480 rerep	DT40 TDP1 no CPT	Chronic BCR inh	MCF10A rereplic	DT40 TDP1 CPT
Cc1ccc2c(c1)N(C(=O)CCC(=O)N1CCN(c3ccccn3)CC1)CCO2	-11	-3%	-23%	12%	6%	-11%
C#CCN(Cc1ccccc1)S(=O)(=O)C=C	-65*	u	u	u	26µM*	25µM*
CCOc1ccc2[nH]c(=O)c(CN(CCN3CCCC3)C(=S)Nc3ccccc3OCC)cc2c1	-101*	-25%	23µM*	u	u	u
Cc1cc(/C=C2/NC(=O)NC2=O)c(C)n1-c1ccncc1	-17	-12%	-15%	-12%	0%	15%
CCNC(=O)NC(=O)COC(=O)c1ccccc1SCC(=O)NC(=O)NCC	40	1%	15µM*	u	u	21µM*
Cc1cc(C)cc(N2CCn3c2nc2c3c(=O)n(Cc3c(F)cccc3Cl)c(=O)n2C)c1	x	x	4%	x	x	14%
O=C(NC1CCCC1)c1cccc2c1C(=O)c1ccc(N3CCCCC3)cc1S2(=O)=O	12	-1%	u	u	1%	u
CC(C)c1ccc(OCC(=O)NNC(=S)NC(=O)c2cccs2)c(Br)c1	i	-14%	23µM*	0%	u	18µM*
CCN1CCN(c2cc(C)nc(-c3ccccc3O)n2)CC1	-69*	-5%	-12%	-23%	6%	-3%
CCN1CCc2c(sc(N)c2C(N)=O)C1	-2	u	23µM*	-6%	-2%	u
COc1ccc(-c2cc(-c3ccco3)[nH]c(=O)c2C#N)cc1OC	-29	7%	u	u	u	-14%
Cn1c(=O)c2[nH]c(CCCCc3nc4ccccc4[nH]3)nc2n(C)c1=O	19	1%	-11%	x	0%	4%
O=C(NCCCCc1ccccc1)c1cccc(NC(=O)C2CC2)c1	-14	3%	u	x	3%	u
O=C(c1sc2ccccc2c1Cl)N(Cc1ccccc1)C1CCS(=O)(=O)C1 (configuration not stated)	-7	1%	u	u	3%	-30%
Cc1cccc(N=C2NC(=O)/C(=C/c3cccn3C)S2)c1C	-3	-58%	8.2µM*	u	u	u
CSc1ccc(CN2CCC(Oc3ccc(C(=O)N4CCCC4)cc3)CC2)cc1	1	27%	u	-6%	15%	-20%
O=C(NCCN1CCCCC1)Nc1ccc(Cl)cc1	10	0%	-2%	u	1%	29%
COC(=O)c1ccc(COc2ccccc2/C=C/C(=O)c2ccc(OCC(=O)O)cc2)cc1	-94*	u	u	u	u	u
Cc1cc2cc(CCNC(=O)c3ccc(S(=O)(=O)N4CCOCC4)cc3)c(=O)[nH]c2cc1C	u	-1%	18µM*	-11%	9%	16µM*
Clc1ccc(C(c2nnnn2C2CCCC2)N2CCSCC2)cc1 (configuration not stated)	-62*	-3%	-17%	6%	21µM*	-1%
CC(=O)Nc1ccc(NC(=O)C2CC(=O)Nc3nc4ccccc4n32)cc1 (configuration not stated)	-4	-7%	7%	-2%	-17%	4%
COc1cccc(/C=N/NC(=O)c2cc3cc([N+](=O)[O-])ccc3s2)c1O	77	1.8µM*	0.46µM*	u	u	0.92µM*
COc1ccccc1OCc1nc(C#N)c(N2CC(C)CC(C)C2)o1 (configuration not stated)	-25	-7%	u	u	21%	29µM*
COc1ccc(OC)c(NC(=O)CSc2cn(CC(=O)N3CCCCCC3)c3ccccc23)c1	x	x	21µM*	x	x	u
CCCS(=O)(=O)NC(=O)C1(C)CCN(C(=O)c2ccc(OC)cc2OC)C1 (configuration not stated)	-18	x	0%	x	x	-4%
SMILES	IL1B secr inh	SW480 rerep	DT40 TDP1 no CPT	Chronic BCR inh	MCF10A rereplic	DT40 TDP1 CPT
CCS(=O)(=O)c1ccc(O)c(NC(=O)Nc2ccc(C(C)(C)C)cc2)c1	-88*	-17%	u	0%	8%	2%
CCCS(=O)(=O)NC(=O)C1(C)CCCN(C(=O)COc2ccccc2)C1 (configuration not stated)	-15	x	7%	x	x	-1%
CC(C)(C)c1ccc(C(=O)NCC2CCCN2S(=O)(=O)c2ccccc2)cc1 (configuration not stated)	-57*	u	12µM*	0%	u	8.2µM*
CC(NCC(=O)NC(=O)NC1CCCC1)c1ccc(Cl)cc1Cl (configuration not stated)	u	-4%	-14%	-1%	9%	-6%
Cc1ccccc1Cn1c(=O)c2c(nc3n2CCCN3Cc2ccccc2)n(C)c1=O	-1	-6%	u	x	9%	21µM*
O=C1C2CC=CCC2C(=O)N1Cc1ccccc1 (configuration not stated)	21	0%	-10%	-11%	-7%	0%
C=CCC(CC=C)(CNC(=O)C(=O)Nc1ccc(C(=O)OCC)cc1)c1ccccc1	x	x	-26%	x	x	-11%
CC(=O)Nc1ccc(/C=C/c2nc3ccccc3[nH]c2=O)cc1	-13	u	2%	-1%	u	2%
COc1cc(NC(N)=S)c(OC)cc1Cl	37	-1%	-25%	-16%	6%	-3%
CC(=O)c1cccc(OCC(=O)Nc2cccc(C(=O)Nc3c(C)n(C)n(-c4ccccc4)c3=O)c2)c1	-8	-6%	u	-10%	15%	13µM*
O=C1CC(N2CCN(S(=O)(=O)c3ccccc3F)CC2)C(=O)N1c1ccccc1Cl (configuration not stated)	7	-5%	-13%	-1%	4%	-1%
CCCCc1nc(NCCNC(=O)c2ccco2)c(C#N)c2c1CSC(C)(C)C2	-5	u	23µM*	18%	u	29µM*
C=CCN1C(=O)C(O)(CC(=O)c2ccco2)c2cc(Br)ccc21 (configuration not stated)	64	13µM*	5.2µM*	u	u	2.3µM*
CCCCn1nnnc1C(CC)N1CCN(C/C=C/c2ccccc2)CC1 (configuration not stated)	-12	x	u	x	x	u
CCCOc1ccc(C2c3c(-c4ccccc4O)n[nH]c3C(=O)N2CCc2ccccc2)cc1OCC (configuration not stated)	x	x	13µM*	x	x	12µM*
CC(=O)c1ccc(N2CCN(C(=O)c3cccc(Oc4ccccc4)c3)CC2)cc1	1	-28%	18µM*	u	u	16µM*
